Molecules are shown by their SMILES. Values joined by “and” are separate entries in the source; they are usually repeats but may differ in a detail not shown here. Equal entries are not always repeated. A number with no mark means an inactive call. The rule behind the calls is not given here.

The target in this assay is Pantothenate synthetase (Mycobacterium tuberculosis (strain ATCC 25618 / H37Rv)) (UniProt P9WIL5). The assay can be described thus: Recombinant Mtb pantothenate synthetase (PanC) inhibitors, coupled enzyme, confirmatory (AID 375).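 Note: 0% = full reaction with vehicle and 100% = no enzyme background.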 Conditions: coupled enzyme assay; at 10 µM, active compounds read high.
Chain of Pantothenate synthetase (Mycobacterium tuberculosis (strain ATCC 25618 / H37Rv)) (P9WIL5 whole entry, looked up): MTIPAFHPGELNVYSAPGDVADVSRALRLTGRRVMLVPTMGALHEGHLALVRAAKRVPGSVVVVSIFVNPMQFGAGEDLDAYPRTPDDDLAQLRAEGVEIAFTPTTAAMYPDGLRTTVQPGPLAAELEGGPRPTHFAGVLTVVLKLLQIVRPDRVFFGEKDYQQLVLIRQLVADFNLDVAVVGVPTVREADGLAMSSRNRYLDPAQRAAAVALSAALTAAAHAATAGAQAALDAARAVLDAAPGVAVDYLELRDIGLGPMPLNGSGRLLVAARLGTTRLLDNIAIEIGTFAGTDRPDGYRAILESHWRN
As usually defined, the inhibition is how much of the control response was suppressed. For the molecule `O=c1[nH]c(SCc2ccccc2Cl)nc2c1CCCC2`, the inhibition is 0%.
For `COc1ccc(OC)c(C(=O)CSc2nc3ncccc3[nH]2)c1` the value was 0%.
In the case of `O=C(c1ccc(Cl)cc1)N1CCCCC(Sc2nnc(-c3ccc4c(c3)OCO4)o2)C1=O` (stereo not given), the inhibition is 3%.
As for `N#Cc1c2n(c(=S)n(-c3ccccn3)c1=O)CCCCC2`, the inhibition is 2%.
On to `CC(O)Cn1cnc2c1c(=O)n(C)c(=O)n2C` (stereo not given), for which the inhibition was 2%.
Take `CC(CCc1ccccc1)NC(=O)C1CCCN(c2nnc(-n3cccc3)s2)C1` (stereo not given): the inhibition was 0%.
`O=c1[nH]c(NCc2ccccc2)nc2c1CCCC2`: the inhibition is 0%.
With `O=C(CN1C(=O)COc2ccccc21)NCCN1CCc2ccccc2C1` the figure was 7%; with `C[C@]12CCC(=O)C=C1CC[C@@H]1[C@@H]2[C@@H](O)C[C@@]2(C)[C@H]1CC[C@]2(O)C(=O)COC(=O)CCC(=O)O`, 0% and 2%; with `CC1CCN(CC(O)COC2CCC(C(C)(C)C)CC2)CC1` (stereo not given), 0%.
Turning to `COc1ccccc1OCCCn1c(=O)oc2ccccc21`, the inhibition is 0%.
For `CC(=O)Nc1ccccc1O` the value was 9%; for `CC(=O)NCC(=O)N(Cc1ccco1)C1(C(=O)NC2CCCCC2)CCCCC1`, 0%; for `COc1cccc2cc(C(=O)OC3CCN(C)CC3)c(=O)oc12`, 9%.
Regarding `Cc1ccc(CNC(=O)CSc2n[nH]c(N)n2)cc1`, the inhibition is 0%.
As to `O=S1(=O)C=C(Sc2nnc(-c3ccccc3)o2)c2ccccc21`, the inhibition is 3%.
For `NS(=O)(=O)c1cc2c(cc1Cl)NC(C(Cl)Cl)NS2(=O)=O` (stereo not given) the value was 2%.
`CCn1c(CCNC(=O)c2ccc(OC)c(OC)c2)nc2ccccc21`: the inhibition was 3%.
Consider `Cc1ccc(C(=O)CSc2nnc(CNc3ccc(C)cc3C)o2)cc1`, for which the inhibition was 7%.
With `COc1ccc(C2c3c(oc4ccccc4c3=O)C(=O)N2Cc2ccncc2)cc1OC` (stereo not given) the figure was 6%; with `COC(=O)Cn1c2c(c3cc(C)ccc31)CCCC2`, 1%.
For `Nc1nonc1C(=O)NCCNCc1cc(Br)ccc1OCc1ccccc1F` the value was 0%; for `Cn1cccc1Cc1nnc(SCC(=O)Nc2ccccc2F)n1-c1ccc(F)cc1`, 0%; for `COc1ccc(C2=NO[C@@H]3C(=O)N(c4cccc(C)c4C)C(=O)[C@H]23)cc1OC`, 1%.
Turning to `COC(=O)c1ccccc1NC(=O)CSc1nnnn1C1CCCCC1`, the inhibition is 6%.
With `COc1cc(C2c3c(n[nH]c3C)C(=O)N2c2ccc(C)cc2)ccc1O` (stereo not given) the figure was 0%.
As for `COC(=O)c1ccc(NC(=O)Cn2nnc3ccccc32)cc1`, the inhibition is 0%.
Take `O=c1oc(-c2ccco2)nc2ccccc12`: the inhibition is 2%.
`CC1(C)OC(=O)C(=CNC(CCC(N)=O)C(=O)O)C(=O)O1` (stereo not given): the inhibition was 3%.
Consider `COC(=O)CSC1=NS(=O)(=O)c2ccccc21`, for which the inhibition is 0%.
Take `C[C@@H]1C[C@H](O)c2cc(Cl)ccc2N1`: the inhibition was 8%.
For the molecule `COc1ccc(NC(=O)NCCN2C(=O)C3C4C=CC(C4)C3C2=O)cc1` (stereo not given), the inhibition was 1%.
Consider `O=C(O)CCc1cc(I)c(Oc2ccc(O)c(I)c2)c(I)c1`, for which the inhibition is 8%.
On to `CN(C)C(=O)N1CCCC(C(=O)NCc2ccccc2)C1` (stereo not given), for which the inhibition is 0%.
For `CC(Sc1nc(-c2ccccc2)cc(C(F)(F)F)n1)C(=O)N1CCC(C(N)=O)CC1` (stereo not given) the value was 0%; for `c1ccc2c(c1)nc(NC1CCCCC1)c1nncn12`, 0%; for `CCCCCOc1ccc(C2NC(=O)NC2=O)cc1` (stereo not given), 0%.
Turning to `COc1ccc(N2C(=O)CC(NC3CC3)C2=O)cc1` (stereo not given), the inhibition is 0%.
For `Cc1ccc(S(=O)(=O)C2(C(=O)N3CCCCCC3)CC2)cc1` the value was 0%.
`CC(C)CCN1CC(C(=O)NCc2ccccc2)CC1=O` (stereo not given): the inhibition is 0%.
